Screens from PubChem BioAssay.
pCIP destab = lowers stability of the mouse p/CIP coactivator protein; F442A p/CIP-EGFP cells, EGFP fluorescence, 16 h; Q05BA5; decrease of EGFP signal, % at 10 µM; 290,000 compounds, 0.01% hits;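 active = EGFP signal decrease of at least 30% at 10 µM or well 3 SD below plate mean, unless failing retest; inactive = the rest, including hits failing retest or dose response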
HIF activator = HIF pathway transcriptional activation; 300,000 compounds, 0.32% hits; activation, % at 7.5 µM (by protocol); U2OS HRE-luciferase reporter, luminescence; normalized: DMSO 0%, desferrioxamine 100%;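 active = mean activation of at least 10% of the iron chelator positive control signal, with at least half of replicates also reaching 10%; inconclusive = mean and replicate majority disagree about reaching 10%; inactive = mean and most replicates under 10%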
PolyA inh = yeast polyadenylation inhibition; S. cerevisiae SKY197-pL101 polyadenylation reporter, beta-gal luminescence; efflux-impaired pdr1/pdr3 knockout yeast; score 100 = 6 SD above DMSO; activity score, % at 12 µM; 300,000 compounds, 0.02% hits;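 active = lowest replicate activity score at least 50, where 100 means six control SD above control mean; inconclusive = lowest score under 50 but half or more replicates reach 50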;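 also: yeast exposed to compound for 9 h at 30 °C; higher score means more reporter readthrough which indicates perturbed polyadenylation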
Platelet DG rel = modulates dense granule release in human platelets; inhibition, %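 (compounds screened at 7.5 µM in platelet-rich plasma)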; human platelet-rich plasma, SFLLRN dense granule ATP release, luminescence; AID 1663; 300,000 compounds, 0.22% hits;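 active = mean replicate score, as percent of positive control, at or above 50; inconclusive = mean below 50 but at least one replicate at or above 50; inactive = mean and every replicate below 50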
AHR activator = activates the human aryl hydrocarbon receptor; P35869; AHR-responsive luciferase reporter cells, luminescence; activation, % at 5 µM; 320,000 compounds, 2.5% hits; in the data active = activation above about 47%;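 also: 0% = vehicle wells and 100% = reference agonist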
* = called active by the depositor; ? = inconclusive; nt = no result given. Hits are enriched below; roughly 2.8% of the tested compounds scored in any of these assays.

SMILES	pCIP destab	HIF activator	PolyA inh	Platelet DG rel	AHR activator
COc1cc(C(=O)Nc2nncs2)cc(OC)c1OC	-18.3	-0.4	0.1	4.3	15.6
O=C(/C=C/c1ccc[nH]1)c1ccccc1	-18.9	0.6	26.7	6.0	-2.8
CC(=O)c1cccc(Nc2cc(C)nc3c(C)cc(C)cc23)c1	-13.5	-4.9	4.6	12.6	55.9*
COc1ccc2c(C)cc(N3CCOCC3)nc2c1	2.8	2.0	-13.1	nt	5.0
c1ccc2c(c1)NC(c1ccncc1)n1c-2nc2ccccc21 (stereo unspecified)	5.4	2.4	-3.2	-0.4	69.9*
COc1ccc(-c2csc(NCc3ccco3)n2)cc1C	-3.1	0.1	-3.4	28.5	3.3
COc1ccc(C2=CC(=O)CC(C)(C)C2)cc1OC	nt	nt	nt	nt	21.8
CCn1c2ccccc2c2cc(N=C3SC(CC(=O)Nc4ccccc4OC)C(=O)N3CCOC)ccc21 (stereo unspecified)	0.0	-0.2	-1.3	-3.7	62.3*
CC1CCc2c(C(=O)NCc3ccco3)csc2C1 (stereo unspecified)	2.7	nt	?	-7.4	-1.9
CC(C)c1nc(SCC(=O)Nc2cccc3ccccc23)n[nH]1	nt	nt	nt	nt	12.9
COC(=O)C1CCN(C(=O)/C(C)=C\c2ccccc2)CC1	2.9	-7.6	-19.4	-7.9	5.9
N#CCOC(=O)C1CCN(S(=O)(=O)c2ccc3c(c2)OCCO3)CC1	nt	-0.3	-1.4	-6.8	-0.4
Oc1cccc(/C=C/c2ccc3cccc(O)c3n2)c1	7.1	1.4	-5.2	25.2	70.3*
Cc1ccccc1-n1ncc2c1CC(C)(C)CC2NC(=O)C1=CC(=O)CC(C)(C)O1 (stereo unspecified)	-4.7	-0.3	24.4	3.5	-3.5
CCOc1ccc(S(=O)(=O)N2CCN(C(=O)c3cc4ccccc4o3)CC2)cc1	nt	nt	nt	nt	-2.3
Cn1ncc([N+](=O)[O-])c1C(=O)Nc1ccc(Cl)cc1	0.2	-4.1	-8.7	0.1	72.2*
S=C(Nc1ccc(Cl)cc1)c1nc2ccccc2[nH]1	5.3	2.2	-40.2	-4.3	37.0
COc1ccc(N2CC(C(=O)NCc3ccco3)CC2=O)cc1 (stereo unspecified)	-23.8	-0.1	13.5	4.2	0.3
FC(F)(F)c1nnc(-c2ccccc2)nc1N1CCOCC1	-3.9	-0.5	-20.0	-4.7	52.5*
O=C(COC(=O)c1cc(-c2ccc(F)cc2)nc2ccccc12)NCC1CCCO1 (stereo unspecified)	-1.4	0.4	-19.4	-9.7	-0.7
Cn1c(NC(=O)c2cccnc2)nc2ccccc21	30.4	2.8	4.5	37.6	77.8*
O=C(CC(NC(=O)c1ccccc1Cl)c1ccccc1)Nc1ccc2c(c1)OCO2 (stereo unspecified)	-21.5	0.6	nt	-18.6	59.7*
O=[N+]([O-])c1cccc(/C=N/n2c(-c3cccnc3)n[nH]c2=S)c1	0.1	0.2	13.3	-4.6	13.8
O=C(NNC(=O)c1cc2cc3ccccc3nc2s1)c1cccc(Cl)c1	-2.8	-0.1	22.3	-12.4	48.4*
Cn1c(=O)n(/N=C/c2ccccc2)c2ccccc21	1.7	-12.7	-17.3	11.0	62.0*
SMILES	pCIP destab	HIF activator	PolyA inh	Platelet DG rel	AHR activator
CCc1ccc2nc3nc(C)cc(C)c3c(N)c2c1	5.4	0.9	-2.3	-4.0	68.4*
CNC(=S)Nc1ccc(C(N)=O)cc1	-2.7	-0.3	-9.4	58.2*	-1.1
CSc1nc(C)[nH]c(=O)c1C#N	-3.2	-0.4	5.8	5.9	3.7
CC(=O)Nc1ccc(N/C=C/C(=O)c2ccco2)cc1	-4.7	2.2	-1.8	20.2	2.1
COc1ccccc1C(=O)O/N=C(\N)c1ccccn1	1.5	-4.5	-5.0	2.7	31.6
OC(COc1ccc(Cl)cc1Cl)Cn1ccnc1 (stereo unspecified)	0.9	0.9	11.5	-6.3	47.3*
CCn1c(C)cc(/C=C2\NC(=O)N(CC(=O)Nc3ccc(F)cc3)C2=O)c1C	-2.5	-0.4	-14.4	5.3	23.6
CCNC(=S)Nc1cccc(F)c1C	-1.2	0.4	-19.2	-0.2	-0.1
Cc1ccc2oc(-c3cccc(NC(=O)C4CCCO4)c3)nc2c1 (stereo unspecified)	-8.2	0.7	-15.2	5.3	71.9*
COc1ccccc1NC(=O)c1nn(C)cc1Br	-4.9	-0.5	-5.2	5.9	61.2*
CN(C)CCN(C(=O)/C=C/c1cccs1)c1nc2c(F)cc(F)cc2s1	2.4	-2.6	5.4	2.2	66.1*
Cc1nn(C(=O)c2cc3sccc3[nH]2)c(C)c1C	-4.5	0.2	-5.5	-5.1	70.8*
Cc1nc(NC(=O)CC(C)C)sc1-c1csc(Nc2ccc(Cl)cc2Cl)n1	-12.4	0.1	13.7	6.2	60.5*
O=C(NNC(=O)c1ccccc1C(F)(F)F)c1csc(N2CCOCC2)n1	-3.3	-0.2	28.6	41.2	3.0
Cc1nc(/N=C\c2ccc(N(C)C)cc2)sc1C	nt	0.3	-10.4	-1.1	1.4
O=C(Nc1cccc(-c2nc3cccnc3s2)c1)c1ccc(Cl)nc1	-14.8	0.4	0.6	-2.5	67.7*
O=C(CCCCCN1C(=O)c2ccccc2C1=O)Nc1ccccc1	-6.8	0.2	-0.4	-5.2	-1.3
O=C(Nc1ccc2c(c1)OCO2)Oc1ccccc1	-3.4	1.3	3.8	12.8	88.5*
COc1cccc(/C=N/NC(=O)CCn2c3ccccc3c3ccccc32)c1	1.8	-0.1	0.8	0.3	72.5*
O=C(NCCN1C(=O)S/C(=C\c2cccs2)C1=O)[C@H](Cc1ccccc1)N1C(=O)c2ccccc2C1=O	1.8	-1.1	4.5	0.2	8.6
N#Cc1c(C(F)(F)F)cc(-c2cccc(Cl)c2)[nH]c1=O	-12.0	-0.3	17.0	-7.9	-2.6
C=CCNc1nc(-c2ccccn2)nnc1-c1ccccc1	-12.4	109.6*	-7.7	0.7	8.2
COc1cc(NC(=S)NCCc2ccc(S(N)(=O)=O)cc2)c(OC)cc1Cl	-10.4	0.5	10.6	0.0	0.3
COc1ccc(S(=O)(=O)Nc2cc3c4c(oc3c3ccccc23)CCCC4=O)cc1	-16.2	-27.1	5.3	1.2	47.7*
Fc1ccc(-c2csc(NC3=NCCC3)n2)cc1	-12.2	1.2	-10.2	-3.2	54.6*
Cc1nc2ccccc2c(=O)n1/N=C/c1ccccc1	-11.8	0.0	6.0	-7.9	4.9
CCCN(CCC)S(=O)(=O)c1cccc(C(=O)Nc2ccc3c(c2)OCO3)c1	-11.1	0.1	0.7	1.0	22.4
